# 3T3 cytotox: Cytotoxic Profiling in NIH 3T3 Cell Line of Diverse Libraries Using Quantitative High-Throughput Screening | actives 4.3% (n = 94,000) | AID 1345082, 2018 | Potency, µM (doses to about 96.7 µM), inactives show at the highest dose activity change, negative = cytotoxicity, actives largely listed as inhibitors | NIH 3T3 viability, CellTiter-Glo ATP luminescence, 48-72 h; further: on the % scale 0 is the no-effect control and ±100 the full control effect; nearly all actives have a fitted effect of over 55% in size
#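 First NIH 3T3 cells are plated at 400 cells/well; next compound is pinned in; then plates incubate 48 or 72 hr at 37 °C; finally CellTiter-Glo is added and luminescence read after 10 min.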
# NPR1 antag: Natriuretic polypeptide receptor (hNpr1) antagonism - Primary qHTS. HEK293 hNpr1 GloSensor cGMP, ANP-stimulated luminescence. Atrial natriuretic peptide receptor 1 (Homo sapiens), P16066. Potency, µM (series often up to 46.3 µM), for inactives: at the top dose activity change, negative = inhibition, actives largely listed as inhibitors. actives 1.6% (n = 76,000). AID 1347048, 2019; calls by dose curve; further: on the % scale 0 is the no-effect control and ±100 the full control effect; nearly all actives have a fitted effect of over 60% in size
# Target sequence (P16066 whole entry, looked up): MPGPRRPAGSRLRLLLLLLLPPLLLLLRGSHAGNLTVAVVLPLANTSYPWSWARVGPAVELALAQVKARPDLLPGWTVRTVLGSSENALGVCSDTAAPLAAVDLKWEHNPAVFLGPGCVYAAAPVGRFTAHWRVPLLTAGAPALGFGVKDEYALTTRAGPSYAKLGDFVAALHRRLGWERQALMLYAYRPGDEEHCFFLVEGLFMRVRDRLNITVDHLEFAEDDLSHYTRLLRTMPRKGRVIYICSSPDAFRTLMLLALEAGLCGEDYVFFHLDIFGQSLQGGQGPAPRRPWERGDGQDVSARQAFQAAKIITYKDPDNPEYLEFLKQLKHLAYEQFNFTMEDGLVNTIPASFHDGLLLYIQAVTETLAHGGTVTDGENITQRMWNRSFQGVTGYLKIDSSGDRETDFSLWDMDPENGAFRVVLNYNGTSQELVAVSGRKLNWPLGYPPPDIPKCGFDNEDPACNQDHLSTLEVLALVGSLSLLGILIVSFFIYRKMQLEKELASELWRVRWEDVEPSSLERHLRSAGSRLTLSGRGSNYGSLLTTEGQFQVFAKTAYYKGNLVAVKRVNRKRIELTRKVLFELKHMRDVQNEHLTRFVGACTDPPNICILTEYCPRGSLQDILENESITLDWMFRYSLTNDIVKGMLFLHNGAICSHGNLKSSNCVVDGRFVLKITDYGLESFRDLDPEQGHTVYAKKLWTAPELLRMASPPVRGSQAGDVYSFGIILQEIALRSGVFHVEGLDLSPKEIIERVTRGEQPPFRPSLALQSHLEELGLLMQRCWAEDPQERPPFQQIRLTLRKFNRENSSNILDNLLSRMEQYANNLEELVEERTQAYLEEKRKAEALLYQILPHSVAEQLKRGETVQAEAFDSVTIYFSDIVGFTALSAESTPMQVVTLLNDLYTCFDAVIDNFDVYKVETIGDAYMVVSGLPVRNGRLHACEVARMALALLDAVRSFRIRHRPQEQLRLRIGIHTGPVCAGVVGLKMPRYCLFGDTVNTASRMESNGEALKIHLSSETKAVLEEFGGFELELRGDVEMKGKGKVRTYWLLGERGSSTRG
#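 Compound pre-incubated 30 min at room temperature on GloSensor-loaded HEK293 cells stably carrying hNpr1 and the pGS-40F cGMP biosensor. Stimulation uses hNppA at 0.1 nM final; luminescence is taken at baseline and 20 min post-agonist.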
# FLuc inh: Firefly luciferase inhibition profiling of diverse chemical library using quantitative high-throughput screening | Luciferin 4-monooxygenase (Photinus pyralis), P08659 | purified P. pyralis luciferase, luminescence, biochemical | Potency, µM (doses to about 115 µM), hits mostly inhibitors | actives 2.5% (n = 76,000) | AID 1347043, 2019; further: on the % scale 0 is the no-effect control and ±100 the full control effect; nearly all actives have a fitted effect of over 65% in size
#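 FLuc 10nM, D-luciferin 10uM, ATP 10uM, Mg acetate 10mM, Tris acetate pH 7.5, Tween/BSA; cpd qHTS; enzyme added last; CCD luminescence.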
# GPT2 inh: Primary qHTS assay for inhibitors of Glutamate pyruvate transaminase 2 (GPT2) | actives 0.25% (n = 100,000) | Recombinant GPT2, coupled pyruvate oxidase/HRP Amplex Red fluorescence | Alanine aminotransferase 2 (Homo sapiens), Q8TD30 | Potency, µM (series often up to 57.7 µM), for inactives: at the highest dose activity change, negative = inhibition, actives largely listed as inhibitors; further: on the % scale 0 is the no-effect control and ±100 the full control effect; nearly all actives have a fitted effect of over 60% in size
#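 Inhibition is scored from Amplex Red fluorescence generated when pyruvate oxidase and HRP act on pyruvate released by GPT2. Reactions contain 10ng/uL enzyme, 250uM a-KG and 2mM L-alanine and run 30 min at room temperature.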
# HEK cytotox: Cytotoxic Profiling in HEK 293 Cell Line of Diverse Libraries Using Quantitative High-Throughput Screening; HEK 293 viability, ATP luminescence (CellTiter-Glo), 48-72 h; AID 1345083, 2018; Potency, µM (top dose mostly 115 µM), for inactives: at the top dose activity change, negative = cytotoxicity, most hits filed as inhibitors; actives 6.6% (n = 94,000); further: on the % scale 0 is the no-effect control and ±100 the full control effect; nearly all actives have a fitted effect of over 60% in size
#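 Read-out: CellTiter-Glo ATP luminescence. Cells: HEK 293, 250 cells/well. Exposure: 48 or 72 hr, 37 degree Celsius.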
# Npr1 antag conf: Natriuretic polypeptide receptor (hNpr1) antagonism - Confirmation. shares compounds with NPR1 antag. HEK293 hNpr1 cGMP GloSensor luminescence, ANP-stimulated. Potency, µM (titrated, usually from 57.6 µM), without a hit: top-dose activity change, negative = inhibition, hits mostly inhibitors. actives 76% (n = 1,400). AID 1347044, 2019; calls by dose curve; further: nearly all actives have a fitted effect of over 70% in size
# Npr2 selectivity: Natriuretic polypeptide receptor (hNpr2) antagonism - Subtype selectivity assay | actives 67% (n = 1,400) | AID 1347046, 2019 | HEK293 hNpr2 GloSensor cGMP luminescence, CNP-stimulated | shares compounds with NPR1 antag | Potency, µM (series often up to 57.6 µM), without a hit: at the top dose activity change, negative = inhibition, usual class: inhibitors; calls by dose curve; further: nearly all actives have a fitted effect of over 70% in size
# FLuc inh counter: Natriuretic polypeptide receptor (hNpr1) antagonism - Confirmation firefly luciferase (FLuc) inhibition counterscreen; Potency, µM (doses to about 57.6 µM), for inactives: at the top dose activity change, negative = inhibition, actives largely listed as inhibitors; purified FLuc enzyme, luminescence, Km substrate; actives 0.7% (n = 1,400); shares compounds with NPR1 antag; further: 0% is about no effect
# GloSensor cGMP: Natriuretic polypeptide receptor (hNpr1) antagonism - Counterscreen GloSensor control cell line | actives 69% (n = 1,400) | AID 1347051, 2019 | shares compounds with NPR1 antag | HEK293 GloSensor cGMP, SNP-stimulated, luminescence | Potency, µM (series often up to 57.6 µM), for the others: at the top dose activity change, negative = inhibition, usual class: inhibitors; calls by dose curve; further: on the % scale 0 is the no-effect control and ±100 the full control effect; nearly all actives have a fitted effect of over 70% in size
# Numbers without * were called inactive; i = inactive; ? = inconclusive; . = not tested or not shown; [ ] = remark or other dose. Rows were chosen to be rich in hits. Some 10% of all compounds tested hit in one or more screens of this group. Unless noted, the call rests on the fitted dose curve; in most records, active means well fitted curve in the direction sought with a large enough effect; inconclusive means small, poorly fitted or top-dose-only effect, or another doubt; inactive means no such curve, though single readings can be large; an effect the other way counts as inactive or inconclusive. Potency means the concentration at half of the fitted maximal effect.
SMILES,3T3 cytotox,NPR1 antag,FLuc inh,GPT2 inh,HEK cytotox,Npr1 antag conf,Npr2 selectivity,FLuc inh counter,GloSensor cGMP
COc1ccc(NC(=O)COc2ccc(-c3nnc4n3CCCC4)cc2)c(OC)c1,?,3%,i,i,-15%,.,.,.,.
c1cncc(-c2cc3c(cn2)CN(Cc2ccncc2)CCN3)c1,-17%[138 µM],-18%[70.6 µM],i,1%[88.5 µM],?,.,.,.,.
CCc1noc(CC2CCOC3(CCN(S(=O)(=O)c4ccc(F)c(F)c4)CC3)C2)n1 (stereo unspecified),?,10µM*,i,-2%,79µM*,22µM*,?,-1%,?
CCN1C(=O)CCN(C(=O)C2(c3ccc(OC)cc3)CC2)CC12CCOCC2,i,0%,i,i,i,.,.,.,.
O=C(c1ccncc1)N1CCCC(c2noc(COc3ccccc3F)n2)C1 (stereo unspecified),-21%,-1%,i,i,?,.,.,.,.
O=C(c1cc(F)ccc1F)N1CCCC(n2cc(-c3nc(-c4ccccc4)no3)nn2)C1 (stereo unspecified),?,11µM*,?,-5%,40µM*,19µM*,19µM*,?,17µM*
O=C(c1cc(F)ccc1Cl)N1CCC(Cc2nc(-c3ccc(F)cc3)no2)CC1,?,7.1µM*,i,i,?,9.7µM*,11µM*,0%,8.6µM*
COCC1(CNC(=O)c2cccnc2)C[C@@H](O)[C@@H](O)C1 (stereo partly specified),-12%[174 µM],-5%[70.6 µM],i,3%[88.5 µM],-23%[172 µM],.,.,.,.
CN(Cc1cccc(C(=O)Nc2cccc(C#N)c2)c1)CC1COCCO1 (stereo unspecified),-17%,?,i,-1%,?,?,?,1%,0%
O=C(N1CCCN(c2cc(-c3ccc(Cl)cc3)[nH]n2)CC1)C1(c2ccccc2)CC1,35µM*,?,i,?,40µM*,19µM*,19µM*,4%,17µM*
Cn1ccnc1CNC(=O)C[C@@H]1C[C@H]2O[C@H](CNCc3ccncc3F)[C@@H](O)[C@H]2O1,3%[174 µM],1%[70.6 µM],i,i,i,.,.,.,.
O=C(NCc1ccccc1)c1nc2c(o1)CCN(Cc1ccc(F)cc1F)CC2,71µM*,25µM*,i,-1%[88.5 µM],100µM*,40µM*,35µM*,1%[86.2 µM],40µM*
O=C(Nc1ccc(Cl)cc1)c1nc2c(o1)CCN(CC1CC1)CC2,?,?,i,i,?,?,-26%[86.2 µM],-22%[86.2 µM],?
COc1ccc(OC)c(NC(=O)Cn2c(N3CCc4ccccc4C3)nc(C)cc2=O)c1,28µM*,?,i,i,32µM*,?,?,1%,?
CCc1noc(CC2CCOC3(CCN(S(=O)(=O)c4ccc(C(C)C)cc4)CC3)C2)n1 (stereo unspecified),?,10µM*,i,-10%,?,17µM*,19µM*,-2%,12µM*
Cc1ccc(C(=O)N2CCC3(CC2)N(C)C(=O)CS3(=O)=O)c(C)c1,-5%,-1%,i,-4%,i,.,.,.,.
COc1cccc(CN2CCOC3(CCN(Cc4ccc(C#N)cc4)CC3)C2=O)c1,?,?,i,1%[88.5 µM],?,35µM*,40µM*,2%[86.2 µM],35µM*
COc1ccc(CN2C[C@H]3CN(Cc4ccc(C)cc4)CCN3C2=O)cc1,?,18µM*,i,-4%[88.5 µM],?,18µM*,22µM*,-8%[86.2 µM],20µM*
Cc1ccccc1S(=O)(=O)N1CCCC(CCC(=O)Nc2cccc(Cl)c2)C1 (stereo unspecified),?,11µM*,i,-22%,22µM*,24µM*,27µM*,2%,27µM*
CNC(=O)CCn1ncc2cc(OCc3ccccc3-c3ccccc3C)ccc21,?,-18%[70.6 µM],i,-3%[88.5 µM],?,.,.,.,.
Cc1ccc(-c2cccc(CN3CCCC(NC(=O)C(C)(C)C)C3)c2)cc1Cl (stereo unspecified),-26%,.,.,.,?,.,.,.,.
CCc1noc(-c2cn(C3CCN(C(=O)c4ccc(N(C)C)cc4)CC3)nn2)n1,-32%,2%,i,-10%,-21%,.,.,.,.
NC(=O)c1cccnc1OC1CCN(Cc2ccc[nH]2)CC1,4%,0%,i,-2%,-6%,.,.,.,.
O=C1NCCCCCCN(Cc2cccc(F)c2)[C@H]2C[C@H](C(=O)N3CCc4ccccc4C3)C[C@@H]12,40µM*,16µM*,i,4%,25µM*,?,?,0%,-13%
Cc1ccc(C2NC(=O)N(CC(=O)Nc3ccc4c(c3)OCCO4)C3=C2C(=O)OC3)cc1 (stereo unspecified),-18%,-9%,i,1%,?,.,.,.,.
Cc1ccc(CNC(=O)CCC2CCN(S(=O)(=O)c3ccccc3)CC2)cc1,?,-24%,i,-2%,-24%,-17%,-11%,3%,-13%
COc1cccc(-c2cnc3n[nH]c(-c4ccc(F)cc4C)c3n2)c1,?,-10%[70.6 µM],i,-34%[88.5 µM],-23%[172 µM],.,.,.,.
COc1cccc(-c2noc(CC3CCN(C(=O)c4cc(Cl)ccc4F)CC3)n2)c1,?,8.9µM*,i,3%,?,12µM*,19µM*,0%,14µM*

# Screens (PubChem BioAssay)
